# Hits are enriched below; roughly 2% of the tested compounds scored in any of these assays.
# sPLA2-III inh = human group III sPLA2 inhibitors, primary screen, biochemical, QFRET, BODIPY PC-A2 liposome substrate. Group 3 secretory phospholipase A2 (Homo sapiens), Q9NZ20. QFRET BODIPY PC-A2 liposome hydrolysis, fluorescence. inhibition, % at 12.2 µM. actives 0.56% (n = 370,000). AID 743126, 2013;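 active = inhibition above mean plus 3 SD of compounds lying within the high and low control bounds, cut at about 19% in these data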;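 note: 0% = median of test compound wells and 100% = no enzyme DMSO wells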
# ARNT-TACC3 inh = disruptors of ARNT/TACC3 protein interaction, primary screen, biochemical, AlphaScreen, single concentration | Transforming acidic coiled-coil-containing protein 3 (Homo sapiens), Q9Y6A5 | actives 0.66% (n = 390,000) | AlphaScreen His-ARNT PAS-B/GST-TACC3 binding, luminescence; TACC3 fragment carries E629A point mutation | inhibition, % at 9.99 µM;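 active = mean inhibition of replicates at least 50% and at least half of replicates each reaching 50%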;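 note: 0% = complete ARNT plus TACC3 wells and 100% = ARNT alone without TACC3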
# NadD inh = inhibitors of S. aureus NadD, primary screen, biochemical, colorimetric, uHTS. inhibition, % at 20 µM. purified NadD enzyme, colorimetric absorbance read-out. Nicotinate-nucleotide adenylyltransferase NadD (Staphylococcus aureus N315). actives 0.78% (n = 360,000). AID 602399, 2012; in the data active = inhibition above about 26%
# DAGLB inhibitor = DAGLB lipase inhibitors, primary screen, biochemical, fluorescence, HTS; actives 0.059% (n = 340,000); Diacylglycerol lipase-beta (Homo sapiens), Q8NCG7; HEK293T DAGLB membrane lysate, EnzChek fluorogenic substrate; inhibition, % at 5.17 µM; in the data active = inhibition above about 34%;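 note: 0% = enzyme with vehicle and 100% = wells lacking enzyme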
# Target sequence (Q8NCG7 whole entry, looked up): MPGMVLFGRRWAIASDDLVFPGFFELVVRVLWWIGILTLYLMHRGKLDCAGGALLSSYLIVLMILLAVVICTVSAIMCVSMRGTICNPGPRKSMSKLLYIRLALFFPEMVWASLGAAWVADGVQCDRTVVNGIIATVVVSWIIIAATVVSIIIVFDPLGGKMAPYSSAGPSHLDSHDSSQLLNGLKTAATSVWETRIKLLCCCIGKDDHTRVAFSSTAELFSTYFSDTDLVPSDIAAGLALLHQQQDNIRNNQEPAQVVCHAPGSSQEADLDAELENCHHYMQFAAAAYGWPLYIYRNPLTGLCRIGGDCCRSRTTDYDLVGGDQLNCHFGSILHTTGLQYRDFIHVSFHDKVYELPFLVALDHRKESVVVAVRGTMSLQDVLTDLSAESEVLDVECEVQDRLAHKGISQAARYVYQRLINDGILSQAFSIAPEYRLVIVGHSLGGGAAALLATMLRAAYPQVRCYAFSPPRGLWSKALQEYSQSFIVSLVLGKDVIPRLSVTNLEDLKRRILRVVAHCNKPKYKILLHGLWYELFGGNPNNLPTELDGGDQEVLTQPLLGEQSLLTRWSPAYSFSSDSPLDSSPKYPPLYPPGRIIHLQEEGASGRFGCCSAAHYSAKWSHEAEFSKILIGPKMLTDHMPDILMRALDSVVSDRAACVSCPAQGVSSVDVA
# Neddylation inh = inhibitors of cullin neddylation, primary screen, biochemical, TR-FRET, uHTS, NAE and Ubc12; actives 0.58% (n = 360,000); NEDD8-conjugating enzyme Ubc12 (Homo sapiens) + NEDD8-activating enzyme E1 regulatory …; inhibition, % at 25 µM; in the data active = inhibition above about 36%
# hGIII sPLA2 conf = human group III sPLA2 inhibitors, confirmation, biochemical, QFRET, triplicate | shares compounds with sPLA2-III inh | recombinant hGIII-sPLA2, BODIPY PC-A2 QFRET fluorescence | inhibition, % at 12.2 µM | actives 34% (n = 2,000) | AID 743280, 2014;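 active = mean inhibition across triplicates above the hit cutoff set in the earlier primary screen, cut at about 19% in these data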;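 note: 0% = enzyme with DMSO and 100% = DMSO wells lacking enzyme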
# BODIPY interf = 535nm fluorescence optical interference, confirmation, artefact control for HGIII-sPLA2 inhibitor project, biochemical, QFRET | inhibition, % at 12.2 µM | actives 8.5% (n = 2,000) | BODIPY FL product fluorescence interference | AID 743282, 2014 | shares compounds with sPLA2-III inh;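 active = average inhibition above the solvent-only control mean plus 3 SD, cut at about 6% in these data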;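 note: 0% = DMSO with substrate plus product and 100% = DMSO with substrate alone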
# BODIPY interf DR = 535nm fluorescence optical interference, dose response, artefact control for HGIII-sPLA2 inhibitor project, biochemical, QFRET. shares compounds with sPLA2-III inh. BODIPY FL product fluorescence interference, cell-free. IC50, µM. 240 tested, under 10 active;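 active = IC50 at or below 10 µM; inactive = IC50 above 10 µM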
# The depositor's hits bear a star; . = not tested or not shown; ! = not active in a repeat.
SMILES,sPLA2-III inh,ARNT-TACC3 inh,NadD inh,DAGLB inhibitor,Neddylation inh,hGIII sPLA2 conf,BODIPY interf,others
Nc1ccc(N=Nc2ccccc2O)c(N)c1,21*,.,4,.,-139,56*,21*,
C[N+](C)(C)CCCCCC(=O)/C=N/O,22*,-4,11,0,-7,4,-5,
COc1ccccc1NC(=S)NNC(=O)c1ccccc1Br,22*,1,4,2,-9,19,0,
O=c1cc(CN2CCN(c3ccccc3)CC2)c2cc(O)c(-c3ccccc3)cc2o1,0,-5,19,0,4,.,.,
C=CCN1C=C2C(=O)C(C)(OC(=O)CCC(=O)OC)C(=O)C=C2C=C1C1CC1 (configuration not stated),8,3,3,1,-3,.,.,
COCCCNc1cc(C)nc2ccccc12,-1,.,6,-2,-2,.,.,
O=C(COc1ccc(Br)cc1)NNC(=S)NC(=O)c1ccccc1[N+](=O)[O-],23*,24,10,6,-16,43*,-15,
Oc1c(C=C2N=c3ccccc3=N2)sc(=S)n1C1CCCCC1,20*!,8,4,2,-1,-5,-1,
Cc1ccccc1-n1c(=S)[nH]c2nc3c(cc2c1=O)COC(C)(C)C3,20*,-7,-4,3,5,4,-4,
Cc1cccc(C(=O)NNC(=S)NC(=O)c2cccs2)c1,28*,2,5,6,0,27*,4,
Cn1c(CO)c(-c2ccccc2)c2cc([N+](=O)[O-])ccc21,-1,5,-11,0,-13,.,.,
O=C(c1cc2c(=O)oc3ccccc3c2s1)N1CCOCC1,4,7,0,5,-13,.,.,
S=c1[nH]nc(COc2ccccc2)n1Cc1ccccc1,27*,-10,5,6,4,19,5,
COc1ccc(-c2oc3ncnc(NCCCN4CCOCC4)c3c2-c2ccc(OC)cc2)cc1,-14,-3,-3,2,.,.,.,
CC(C)NC(=O)N[C@H]1C=C[C@H](CC(=O)N2CCCCC2)O[C@@H]1CO,.,36,.,.,.,.,.,
O=C(N/N=C/c1ccc(OCc2ccc(F)cc2)cc1)c1ccccc1,-1,-7,1,2,6,.,.,
O=C1C(=Cc2cn(-c3ccccc3)nc2-c2ccc(OCc3ccc(Cl)cc3)cc2)SC(=S)N1CCS(=O)(=O)O,-8,.,60*,.,-2,.,.,
C[C@H](CO)N1C[C@H](C)[C@@H](CN(C)C(=O)CN2CCOCC2)Oc2ncc(/C=C/c3ccccc3)cc2C1=O,.,-1,.,.,.,.,.,
CN(CCC#N)C(=O)COC(=O)/C=C/c1cccs1,20*,8,2,2,-13,-3,-5,
CC1(NC(=S)NCCO)CCS(=O)(=O)C1 (configuration not stated),20*,-13,0,0,5,0,-8,
Cc1ccc(Nc2n[nH]c(=S)s2)c(C)c1,20*,.,6,1,1,30*,2,BODIPY interf DR=>122
CCOC(=O)C1=C(c2ccccc2)NC(=S)NC1c1cc([N+](=O)[O-])ccc1OC (configuration not stated),23*,8,10,0,-7,18,3,
O=C(C1CCOCC1)N1C[C@H]2[C@@H](c3ccccc31)[C@@H](CO)N2C(=O)Cc1ccccc1,.,-2,.,.,.,.,.,
